# Hits are enriched below; roughly 2.2% of the tested compounds scored in any of these assays.
# TLR9-MyD88 block = inhibitors of human TLR9-MyD88 binding | Q9NR96+Q99836 | CHO BLA complementation TLR9-MyD88, CCF4 FRET ratio | inhibition, % at 4.98 µM | 340,000 compounds, 0.21% hits;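 active = inhibition above the mean over all tested compounds plus 3 SD, cut at about 21% in these data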;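 also: 0% = DMSO only wells and 100% = clavulanate BLA inhibitor control wells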
# NOD2-RIPK2 inh = NOD2-RIPK2 protein interaction inhibition; O43353; CHO BLA complementation NOD2-RIPK2, CCF4 ratio; inhibition, % at 4.98 µM; 360,000 compounds, 0.38% hits; in the data active = inhibition above about 21%;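 also: 0% = vehicle only and 100% = reference blocker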
# TMEM16A inh = inhibitors of mouse TMEM16A calcium-activated chloride channel; Q8BHY3; HEK293 TMEM16A/YFP iodide influx fluorescence, ionomycin; normalized B-score (activity score, 25-100; higher = stronger inhibition) at 10 µM; 310,000 compounds, 1.2% hits;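 active = ratio plate-corrected score three or more library SD toward inhibition, starting fluorescence score within five deviations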;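 also: score derived from kinetic fluorescence span divided by baseline fluorescence per well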
# TLR4-MyD88 BLA = blocks binding of human TLR4 to MyD88. O00206+Q99836. HeLa CL3-4 TLR4/MyD88 BLA complementation, FRET ratio. inhibition, % at 8.4 µM. 200,000 compounds, 0.18% hits. AID 861; in the data active = inhibition above about 25%;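 also: 0% = vehicle and 100% = reference inhibitor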
# GRK2 inh = human GRK2 inhibition via aptamer displacement | 330,000 compounds, 0.59% hits | bead flow cytometry, FAM-aptamer displacement from GRK2 | AID 488847 | inhibition of aptamer binding, % at 10 µM | P25098;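 active = inhibition of aptamer binding above 40%, roughly 3 SD of noise, on plates passing a quality check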;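 also: median bead fluorescence of bound FAM aptamer so fluorescent compounds give negative values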
# TMEM16A act = activates or potentiates the mouse TMEM16A chloride channel; Q8BHY3; HEK293 TMEM16A/YFP-H148Q/I152L, iodide quench fluorescence; active compounds read low; B-score at 10 µM; 340,000 compounds, 0.3% hits; AID 623877;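 active = fluorescence-ratio B-score plate-corrected deviation score at least 3 library SD below zero, with starting fluorescence score within 5 deviations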;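 also: channel opened by trigger with iodide after compound preincubation; score built on the fluorescence ratio of max minus min over baseline; more negative score means more quench and so TMEM16A activation or potentiation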
# TLR9-MyD88 conf = TLR9-MyD88 interaction inhibition, confirmation; shares compounds with TLR9-MyD88 block; CHO TLR9/MyD88 BLA complementation, CCF4 FRET ratio; inhibition, % at 4.98 µM; 680 compounds, 51% hits;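 active = mean inhibition across three repeats above about 21% taken from the earlier screen, limit read from the data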;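 also: blue over green emission ratio reports constitutive TLR9 MyD88 association via BLA complementation; 0% = DMSO vehicle wells and 100% = clavulanate BLA inhibitor wells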
# BLA counter-1 = non-selective beta-lactamase inhibitors in TLR9-MyD88 counter-screen; 680 compounds, 7% hits; inhibition, % at 4.98 µM; CHO-BLA cells, CCF4 FRET ratio, BLA reporter; shares compounds with TLR9-MyD88 block;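 active = mean inhibition above a 50% cutoff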;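 also: counterscreen of TLR9-MyD88 hits on CMV-driven BLA in CHO-K1 cells; 0% = DMSO alone and 100% = clavulanate blocking BLA; higher means less blue over green ratio so more BLA blockade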
# TLR9 CHO tox = CHO cell toxicity counter-screen for TLR9-MyD88 inhibitors | 680 compounds, 39% hits | shares compounds with TLR9-MyD88 block | TLR9-MyD88 CHO cells cytotoxicity, luminescence | AID 588336 | inhibition, % at 4.98 µM; in the data active = inhibition above about 11%
# NOD2-RIPK2 conf = NOD2-RIPK2 interaction inhibition confirmed | shares compounds with NOD2-RIPK2 inh | CHO cells, NOD2-RIPK2 BLA complementation, CCF4 FRET | inhibition, % at 4.98 µM | 1,200 compounds, 70% hits;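 active = mean inhibition across replicates above a set limit taken from the earlier primary screen, cut at about 21% in these data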;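 also: 0% = DMSO-only wells and the high end = clavulanate BLA-blocked wells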
# BLA counter-2 = counter-screen for NOD2-RIPK2 interaction inhibitors: BLA reporter; 1,200 compounds, 57% hits; inhibition, % at 4.98 µM; CHO BLA reporter, CCF4 FRET ratio, counterscreen; AID 624371; shares compounds with NOD2-RIPK2 inh;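 active = mean inhibition above the low-control mean inhibition plus three low-control SD, cut at about 11% in these data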;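 also: 0% = DMSO only wells and 100% = clavulanate high control wells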
# * hit, by the source's call; i = inactive; / = not tested or not shown.
SMILES,TLR9-MyD88 block,NOD2-RIPK2 inh,TMEM16A inh,TLR4-MyD88 BLA,GRK2 inh,TMEM16A act,TLR9-MyD88 conf,BLA counter-1,TLR9 CHO tox,NOD2-RIPK2 conf,BLA counter-2
Cc1ccc(-n2sc3cc(F)ccc3c2=O)c(C)c1,30*,38*,/,/,/,/,19,-1,85*,26*,15*
Cc1ccc(-c2n[nH]c(=S)n2/N=C/C=C/c2ccccc2[N+](=O)[O-])cc1,2,-4,i,8,0,i,/,/,/,/,/
CN1CCc2c(sc(NC(=O)c3ccc(S(=O)(=O)N4CCc5ccccc54)cc3)c2C(N)=O)C1,/,/,i,/,0,/,/,/,/,/,/
CC(C)(C)NC(=O)CN1CCC(O)(c2ccccc2)CC1,11,1,i,11,3,i,/,/,/,/,/
COc1ccc(Cn2c(O)c(/C=N/NC(=O)c3cccnc3)c3ccccc3c2=O)cc1,26*,17,/,2,/,i,12,11,9,/,/
CCCCOc1ccc(/C=C/C2=CC(C)(C)NC(=S)N2)cc1OCC,5,-6,i,7,4,i,/,/,/,/,/
O=C(OCC(=O)N1CCC(Cc2ccccc2)CC1)c1ccc(O)cc1,3,1,/,/,/,/,/,/,/,/,/
O=C(O)CSC1CC(=O)N(c2ccc(Cl)cc2)C1=O (centres undefined),-4,12,i,-9,2,i,/,/,/,/,/
CCN1CCN(Cc2c(O)ccc3c2O/C(=C\c2ccccc2)C3=O)CC1,21*,27*,i,8,1,i,15,12,0,25*,28*
CC(C(=O)NCC1CCCO1)n1cc([N+](=O)[O-])cn1 (centres undefined),6,4,i,-13,0,i,/,/,/,/,/
O=C(c1nnsc1S(=O)c1ccc(Cl)cc1)N1CCOCC1 (centres undefined),28*,52*,/,6,/,i,31*,1,101*,68*,21*
C=C1C2=C(C(=O)N1OC)[C@@H](O)[C@@](C)(O)[C@@H](CCCCC)O2,/,2,/,/,/,/,/,/,/,/,/
CCCCN(C(=O)CSc1nnc(-c2ccccc2)n1C)c1c(N)n(Cc2ccccc2)c(=O)[nH]c1=O,21*,2,i,0,3,i,-1,-1,1,/,/
COc1ccccc1N1C(=O)CC(N(O)c2ccccc2)C1=O (centres undefined),1,-2,i,/,2,i,/,/,/,/,/
C=CCn1c(Sc2ncc([N+](=O)[O-])s2)n[nH]c1=O,32*,63*,i,/,1,i,44*,-2,99*,77*,15*
COc1ccc(S(=O)(=O)N2CCCOC2CNC(=O)C(=O)NCc2ccccn2)cc1 (centres undefined),-3,-1,i,/,0,i,/,/,/,/,/
O=C(CNC(=O)c1ccccc1Cl)N/N=C/c1ccc2c(c1)OCO2,2,-5,i,/,0,i,/,/,/,/,/
Cc1ccc(C(=O)Sc2cccccc2=O)cc1,30*,35*,i,/,1,i,21*,11,99*,48*,16*
CCc1cccc(C)c1NC(=O)Nc1c(Br)cnn1C,1,-10,i,/,2,/,/,/,/,/,/
CC(C)n1cc(CN2CCCC(C(=O)Nc3cccc(-c4cc5ccccc5[nH]4)c3)C2)cn1 (centres undefined),23*,5,i,/,0,i,6,-1,7,/,/
